From PubChem BioAssay
Calls of active or inactive are those of the source.

Experiments:
[1] = tested on: Human papillomavirus type 1a protein E7 (residues 44-93); test: small molecules binding HPV E7 44-93 – biochemical, small-molecule microarray, residues 44-93, 635 nm fluorescence, primary screen (AID 1108); conditions: fluorescence 635 nm, higher = more signal;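 also: E7 fragment applied at 1 µg/mL in TBST for 1 h at 4 C; score combines spot fluorescence with its signal to noise ratio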
[2] = hepatitis C replication reporter changes, two-sided – Huh7 cells, luciferase reporter, HCV replication inhibitor project, primary screen (AID 1109); conditions: Huh7 HCV replicon luciferase reporter, 48 h; higher = more signal;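 also: huh7 hepatoma cells harbouring a luciferase neomycin HCV replicon reporter; luciferase luminescence as measure of HCV replicon replication; test concentration not given here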
[3] = target: Left-right determination factor 2 (Homo sapiens) (UniProt O00292); test: small molecules binding LEFTY2 protein – biochemical, small-molecule microarray, 635 nm fluorescence scan, primary screen (AID 1110); conditions: higher = more signal
Chain of Left-right determination factor 2 (Homo sapiens) (O00292 whole entry, looked up): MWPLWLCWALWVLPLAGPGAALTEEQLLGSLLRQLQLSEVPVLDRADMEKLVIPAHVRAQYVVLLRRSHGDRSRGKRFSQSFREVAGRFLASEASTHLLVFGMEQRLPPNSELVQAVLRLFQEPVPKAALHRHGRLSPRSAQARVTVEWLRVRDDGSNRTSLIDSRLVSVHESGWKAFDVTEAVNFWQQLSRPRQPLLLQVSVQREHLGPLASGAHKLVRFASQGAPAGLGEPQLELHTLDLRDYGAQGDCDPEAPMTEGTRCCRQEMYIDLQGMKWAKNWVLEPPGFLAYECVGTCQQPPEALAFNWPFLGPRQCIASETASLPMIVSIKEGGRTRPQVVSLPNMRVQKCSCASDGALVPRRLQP

[4] = target: Calmodulin-1 (Homo sapiens) (UniProt P0DP23); test: small molecules binding calmodulin-1 with EGTA – biochemical, small-molecule microarray, Cy5-labelled CALM1, profiling panel (AID 1111); conditions: Cy5-CALM1 binding fluorescence, higher = more signal;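 also: labelled calmodulin applied in Tris saline Tween buffer holding calcium plus EGTA and DTT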
[5] = target: Calmodulin-1 (Homo sapiens) (UniProt P0DP23); test: small molecules binding Ca-loaded calmodulin-1 – biochemical, small-molecule microarray, Cy5-labelled CALM1, plus calcium, artefact control for SMM control-protein annotation, profiling panel (AID 1112); conditions: Cy5-CALM1 binding fluorescence, higher = more signal;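 also: score merges spot fluorescence with signal to noise from triplicate slides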
[6] = probe aWnt5a binding to arrayed compounds – biochemical, biotinylated probe, 635/667 nm fluorescence, primary screen (AID 1113); conditions: small-molecule microarray, higher = more signal;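 also: score merges 667 nm fluorescence intensity with signal-to-noise per printed feature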
[7] = probe aShh binding to arrayed compounds – biochemical, biotinylated probe, 635/667 nm fluorescence, primary screen (AID 1114); conditions: small-molecule microarray, higher = more signal;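 also: probe is biotin-labelled aShh protein from a stem cell growth factor screen; measures binding of labelled protein to compounds printed on the slide; score merges feature fluorescence at 667 nm with signal-to-noise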
[8] = probe aNog binding to arrayed compounds – biochemical, biotinylated probe, 635/667 nm fluorescence, primary screen (AID 1115); conditions: small-molecule microarray, higher = more signal;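 also: probe is biotinylated aNog protein used at 0.15 µg/mL for 1 h at 4 C; z-score combines 667 nm fluorescence of each spot with its signal to noise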
[9] = target: Torsin-1A-interacting protein 1 (Homo sapiens) (UniProt Q5JTV8); test: compound microarray binding of lysate hLAP1 – cell lysate, small-molecule microarray, COS7 lysate, 635/667 nm fluorescence, primary screen (AID 1116); conditions: 635 nm fluorescence, higher = more signal
Chain of Torsin-1A-interacting protein 1 (Homo sapiens) (Q5JTV8 whole entry, looked up): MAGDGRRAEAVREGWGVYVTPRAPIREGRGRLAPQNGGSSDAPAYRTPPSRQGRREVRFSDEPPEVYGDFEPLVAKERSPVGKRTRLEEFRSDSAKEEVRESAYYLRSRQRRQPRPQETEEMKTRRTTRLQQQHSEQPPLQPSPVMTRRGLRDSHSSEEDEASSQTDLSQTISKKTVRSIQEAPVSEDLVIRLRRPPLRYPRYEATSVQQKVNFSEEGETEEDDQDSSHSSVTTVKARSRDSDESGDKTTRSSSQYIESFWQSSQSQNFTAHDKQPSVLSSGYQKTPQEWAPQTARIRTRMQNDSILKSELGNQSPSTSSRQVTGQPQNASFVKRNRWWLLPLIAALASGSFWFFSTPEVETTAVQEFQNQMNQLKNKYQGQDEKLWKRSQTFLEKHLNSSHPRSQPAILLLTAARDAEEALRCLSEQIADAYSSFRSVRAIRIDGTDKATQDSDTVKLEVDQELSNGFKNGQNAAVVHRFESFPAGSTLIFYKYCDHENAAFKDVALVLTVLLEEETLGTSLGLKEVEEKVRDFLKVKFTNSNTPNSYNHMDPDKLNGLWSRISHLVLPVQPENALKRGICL

[10] = target: Alpha-bungarotoxin (Bungarus multicinctus) (UniProt P60615); test: compounds binding labelled alpha-BTX control protein – biochemical, small-molecule microarray, Alexa647 label, 635/667 nm fluorescence, artefact control for SMM control protein annotation, profiling panel (AID 1117); conditions: alpha-BTX-A647 binding fluorescence, higher = more signal
Chain of Alpha-bungarotoxin (Bungarus multicinctus) (P60615 whole entry, looked up): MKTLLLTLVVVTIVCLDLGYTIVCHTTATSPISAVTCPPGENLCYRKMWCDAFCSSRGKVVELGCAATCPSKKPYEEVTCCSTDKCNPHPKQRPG

[11] = target: Albumin (Bos taurus) (UniProt P02769); test: compounds binding labelled BSA control protein – biochemical, small-molecule microarray, Alexa647 label, 635/667 nm fluorescence, artefact control for SMM control protein annotation, profiling panel (AID 1118); conditions: BSA-A647 binding, fluorescence 635 nm, higher = more signal;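 also: score merges 667 nm emission intensity and signal-to-noise per printed compound spot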
Chain of Albumin (Bos taurus) (P02769 whole entry, looked up): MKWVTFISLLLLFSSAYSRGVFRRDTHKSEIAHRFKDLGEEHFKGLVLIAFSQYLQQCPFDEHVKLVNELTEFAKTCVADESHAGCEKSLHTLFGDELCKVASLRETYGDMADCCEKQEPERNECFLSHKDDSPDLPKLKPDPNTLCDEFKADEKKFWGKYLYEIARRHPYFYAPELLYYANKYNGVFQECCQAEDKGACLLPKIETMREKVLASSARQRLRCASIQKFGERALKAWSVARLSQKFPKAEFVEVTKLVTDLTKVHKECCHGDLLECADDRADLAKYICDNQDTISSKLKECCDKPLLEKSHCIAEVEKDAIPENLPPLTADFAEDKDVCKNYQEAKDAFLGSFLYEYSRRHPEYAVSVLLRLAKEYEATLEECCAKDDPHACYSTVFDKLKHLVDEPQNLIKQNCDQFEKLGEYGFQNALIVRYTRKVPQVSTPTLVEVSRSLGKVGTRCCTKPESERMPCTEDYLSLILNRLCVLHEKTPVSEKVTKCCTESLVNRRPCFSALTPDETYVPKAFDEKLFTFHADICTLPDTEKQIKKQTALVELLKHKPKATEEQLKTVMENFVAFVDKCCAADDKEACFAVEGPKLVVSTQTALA

[12] = probe aXIP binding to arrayed compounds – biochemical, NeuroSMM set, 635/667 nm fluorescence, primary screen (AID 1119); conditions: small-molecule microarray, higher = more signal, called active from +8 up or from −8 down;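 also: probe is the protein aXip251-270 applied at 1 µg/mL to compound-printed slides; binding of probe to printed compounds measured as 667 nm fluorescence plus signal to noise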
[13] = probe aNOTCH3 binding on compound microarray – biochemical, small-molecule microarray, 635/667 nm fluorescence, primary screen (AID 1120); conditions: higher = more signal;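 also: probe is a biotin-tagged antibody raised against NOTCH3 rather than NOTCH3 protein; score merges spot fluorescence near 667 nm with spot signal to noise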
[14] = probe aNOTCH2 binding on compound microarray – biochemical, small-molecule microarray, 635/667 nm fluorescence, primary screen (AID 1121); conditions: higher = more signal;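 also: score merges feature fluorescence read at 667 nm with its signal to noise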
[15] = target: Carbonic anhydrase 2 (Homo sapiens) (UniProt P00918); test: compounds binding carbonic anhydrase 2 – biochemical, small-molecule microarray, Alexa647-labelled CAII, profiling panel (AID 1122); conditions: CAII-A647 binding fluorescence, higher = more signal
[16] = COS7 lysate on small-molecule microarray, probe aHis, 635 nm (AID 1123); conditions: COS7 cell lysate, fluorescence, higher = more signal;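 also: z-score combines 667nm fluorescence intensity with signal-to-noise per printed compound spot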
[17] = probe aLAP1 signal on lysate-treated microarray – cell lysate, small-molecule microarray, COS7 lysate, primary screen (AID 1124); conditions: probe aLAP1, fluorescence, higher = more signal;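 also: lysate comes from COS7 cells expressing LAP1 and is applied at 0.3 µg/mL; score merges spot fluorescence near 667 nm with signal-to-noise over triplicate slides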
[18] = tested on: Sam68 (KHDRBS1); test: compounds binding KHDRBS1 protein – biochemical, small-molecule microarray, 635 nm fluorescence, primary screen (AID 1125); conditions: higher = more signal;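 also: score merges 667 nm channel intensity with signal to noise over triplicate slides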
[19] = tested on: Chordin-like protein 2 (CHRDL2); test: compounds binding chordin-like 2 – biochemical, small-molecule microarray, 635 nm fluorescence, primary screen (AID 1126); conditions: fluorescence 635 nm, higher = more signal;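 also: printed compound slides probed with Chrdl2 protein at 4 µg/mL for 1 h at 4 C; score merges 667 nm emission intensity with signal to noise over three replicate slides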
[20] = target: Concanavalin-A (Canavalia ensiformis) (UniProt P02866); test: compounds binding concanavalin A lectin – biochemical, small-molecule microarray, Alexa647 label, 635 nm, artefact control for SMM control protein annotation, primary screen (AID 1127); conditions: ConA-A647 binding fluorescence, higher = more signal;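 also: z combines 667 nm emission intensity with signal-to-noise across three replicate slides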
Chain of Concanavalin-A (Canavalia ensiformis) (P02866 whole entry, looked up): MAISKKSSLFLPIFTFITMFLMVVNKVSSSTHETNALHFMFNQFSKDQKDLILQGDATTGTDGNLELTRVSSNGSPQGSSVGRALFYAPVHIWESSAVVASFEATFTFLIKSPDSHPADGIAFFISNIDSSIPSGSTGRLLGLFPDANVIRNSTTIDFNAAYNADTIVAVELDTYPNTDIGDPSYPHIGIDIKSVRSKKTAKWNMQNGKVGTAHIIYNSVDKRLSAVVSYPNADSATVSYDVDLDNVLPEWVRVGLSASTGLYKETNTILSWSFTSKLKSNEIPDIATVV

Compound	composite z-score [1]	z-score [2]	composite z-score [3]	composite z-score [4]	composite z-score [5]	composite z-score [6]	composite z-score [7]	composite z-score [8]	composite z-score [9]	composite z-score [10]	composite z-score [11]	composite Z-score [12]	composite z-score [13]	composite z-score [14]	composite z-score [15]	composite z-score [16]	composite z-score [17]	composite z-score [18]	composite z-score [19]	composite z-score [20]
[N-]=[N+]=NCc1ccccc1[C@H]1OC(c2ccc(OCCCO)cc2)=N[C@@]1(Cc1ccccc1N=[N+]=[N-])C(=O)N1CCCCC1	1.46	-2.19	0.291	1	0.289	0.132	-0.157	1.76	1.44	1.3	-0.0584	-0.202 (inactive)	0.374	0.104	0.559	2.97	0.608	1.29	0.0975	0.988
COCCCNC(=O)[C@@H]1c2ccccc2C(=O)N(Cc2cc(F)cc(C(F)(F)F)c2)[C@H]1c1ccc(CO)cc1	-1.6	-0.252	-1.36	-0.365	-0.167	-0.212	-0.153	-0.285	-1.13	-0.4	-0.146	0.147 (inactive)	-0.388	-0.0826	0.761	-0.838	-0.438	-1.24	-1.24	-0.265
O=C1C[C@@](C(=O)O)(c2ccc([N+](=O)[O-])cc2)[C@@H](c2ccc(CO)cc2)N1CC12CC3CC(CC(C3)C1)C2	1.4	-1.94	0.408	1.09	0.472	-0.172	0.358	0.995	1.41	1.2	0.656	-0.261 (inactive)	0.18	0.0362	0.46	1.74	0.611	1.19	-0.346	0.687
COC(=O)[C@@]1(Cc2ccccc2N=[N+]=[N-])N=C(c2ccc(OCCCO)cc2)O[C@H]1c1ccccc1	1.34	-3.38	-0.319	0.694	0.278	0.0136	0.0121	-0.466	1.37	0.873	0.371	0.17 (inactive)	-0.0377	-0.0563	0.593	1.28	0.156	1.16	-0.608	1.11
NC(=O)NCC#Cc1ccc2c(c1)[C@]1(C(=O)N2)[C@H](c2ccc(OCCO)cc2)N2[C@H](c3ccccc3)[C@H](c3ccccc3)OC(=O)[C@H]2[C@@H]1C(=O)N1CCN(c2ncccn2)CC1	0.833	-0.488	0.259	0.362	0.492	-0.0977	0.156	0.042	0.655	1.21	-0.17	-0.991 (inactive)	0.108	0.0101	0.257	0.815	0.332	0.776	0.903	0.698
